A short description of assay [1]: NCI Yeast Anticancer Drug Screen. Data for the rad50 strain (AID 155).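 Further: 0% = growth of vehicle-only cultures of the same strain.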 The settings on record: S. cerevisiae rad50 strain growth inhibition; at 50.0 µM; hits give high values. A digest of the protocol:
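A DNA repair-deficient yeast mutant serves as the test organism; compound-induced growth inhibition is calculated against vehicle-treated cells.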

A short description of assay [2]: NCI Yeast Anticancer Drug Screen. Data for the mec2-1 strain (AID 157). The settings on record: S. cerevisiae mec2-1 strain, at 50.0 µM, hits give high values. A digest of the protocol:
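Test agents were screened against the mec2-1 yeast strain, with defined DNA repair or cell cycle alteration. Growth was scored as inhibition against vehicle-only controls.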

Assay [3] can be described thus: NCI Yeast Anticancer Drug Screen. Data for the sgs1 mgt1 strain (AID 161).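 Further: 0% = growth of cultures given vehicle only.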 As to conditions: S. cerevisiae sgs1 mgt1 strain, at 50.0 µM, hits give high values. A digest of the protocol: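 Test agents were incubated with a DNA-repair-mutant yeast strain. Growth was then read and compared against vehicle-treated controls.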
Assay [4] is described as follows: NCI Yeast Anticancer Drug Screen. Data for the cln2 rad14 strain (AID 165).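 Further: 0% = growth equal to vehicle treated cultures.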 The settings on record: S. cerevisiae cln2 rad14 strain, at 50.0 µM, hits give high values. A digest of the protocol:
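Growth of compound-exposed yeast (cln2 rad14 genotype) measured and expressed as inhibition relative to vehicle.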

Assay [5] is described as follows: NCI Yeast Anticancer Drug Screen. Data for the bub3 strain (AID 167). The settings on record: S. cerevisiae bub3 mutant strain, at 50.0 µM, hits give high values. The method in brief:
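Inhibition values come from growth of compound-treated mutant yeast normalised to vehicle-treated controls.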

The nature of assay [6]: NCI Yeast Anticancer Drug Screen. Data for the mlh1 rad18 strain (AID 175). As to conditions: S. cerevisiae mlh1 rad18 strain growth inhibition; at 50.0 µM; hits give high values. A digest of the protocol:
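In this whole-cell yeast screen, a strain with altered DNA damage repair is challenged with compound, and its growth is measured against matched vehicle-treated controls.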

SMILES strings stand for the structures. The panel holds about 79,000 compounds, 15% with a hit somewhere; the sample as a whole holds those more often. Values without a mark were called inactive. The source made the active and inactive calls. No stated cut-off is given here; in the data, active means growth inhibition above about 70%; inactive means the rest.

Consider `COc1ccc(/C=C/C=C/C(=O)O)cc1OC`, for which the growth inhibition is -2.8% in assay [1]; -9.7% in assay [2]; -12.4% in assay [3]; 5.85% in assay [4]; 2.8% in assay [5]; 15.1% in assay [6].
Take `COc1ccc2[nH]c3c4c(cc(-c5ccccc5)c3c2c1)C(=O)N(c1ccccc1)C4=O`: the growth inhibition is -11.1% in assay [1]; -6% in assay [2]; -16.6% in assay [3]; 11.2% in assay [4]; -4.3% in assay [5]; -6.8% in assay [6].
`COC(=O)C1CN(Cc2ccccc2)C(=O)C1=O` (centres undefined): the growth inhibition in assay [1] was -11.3%; in assay [2], -8.75%; in assay [3] it was 2.65%; in assay [4], -5.1%; in assay [5], 3.95%; in assay [6], 15.2%.
As for `C=CCC1(CO)CCCCC1O` (centres undefined), the growth inhibition was 1.6% in assay [1]; 1.5% in assay [2]; 16.4% in assay [3]; -73.4% in assay [4]; 10.3% in assay [5]; 3.2% in assay [6].
Consider `CCOc1c/c(=N\N=C(/C)c2ccc(Cl)cc2)n(C)c(=O)n1C`, for which the growth inhibition in assay [1] is -13.8%; in assay [2], -8.5%; in assay [3] it was -10.5%; in assay [4] it was -35.2%; in assay [5], -6.85%; in assay [6], -12.7%.
With `CC(CN(C)C)C(=O)C(=Cc1ccccc1)C(=O)C(C)CN(C)C` (centres undefined), the growth inhibition in assay [1] is 40.1%; in assay [2], 13.1%; in assay [3], 16.9%; in assay [4], 22.5%; in assay [5], -2.5%; in assay [6] it was 20%.
For `CCOc1ccccc1C(=O)N(CC)CC`, the growth inhibition in assay [1] was -8.55%; in assay [2], -3.2%; in assay [3], -4.6%; in assay [4] it was -5.85%; in assay [5] it was -9.8%; in assay [6], -5.65%.
With `COc1ccc(C2OCC(c3ccccc3)O2)cc1` (centres undefined), the growth inhibition in assay [1] was -13.4%; in assay [2], -7.65%; in assay [3] it was -18.5%; in assay [4], -37%; in assay [5] it was 3.15%; in assay [6], -29.1%.
Regarding `CC(C)N(C(=O)C12C3C4C5C3C1(C(=O)N(C(C)C)C(C)C)C5(C#N)C42)C(C)C` (centres undefined), the growth inhibition in assay [1] was 22.6%; in assay [2] it was 3.65%; in assay [3], 5.6%; in assay [4], 13.7%; in assay [5], 13.4%; in assay [6], 4.2%.
As for `CC1(C)OCC(C2OC3OC(C)(C)OC3/C2=N/NC(=O)c2cc3cc(OCc4ccccc4)ccc3[nH]2)O1` (centres undefined), the growth inhibition is 82.5% (active) in assay [1]; 90.8% (active) in assay [2]; 39.6% in assay [3]; 92.2% (active) in assay [4]; 84.3% (active) in assay [5]; 86% (active) in assay [6].
Consider `CCCn1c(C)nc2cc(C(F)(F)F)cc(N)c21`, for which the growth inhibition in assay [1] was 14.3%; in assay [2], 11.4%; in assay [3], 1.55%; in assay [4] it was -35.4%; in assay [5], 17.9%; in assay [6], 5.5%.
Take `COc1cc(-c2ccc(Nc3ccccc3C(=O)O)c(OC)c2)ccc1Nc1ccccc1C(=O)O`: the growth inhibition in assay [1] was -4.45%; in assay [2], 0.2%; in assay [3], 1.05%; in assay [4], 8.15%; in assay [5] it was 3.8%; in assay [6], -11.9%.
Regarding `Cc1ccc(NC(=O)Nc2ccccc2Cl)cc1Cl`, the growth inhibition in assay [1] was 12.6%; in assay [2], 17.5%; in assay [3] it was 6.1%; in assay [4] it was -20.4%; in assay [5], 4.75%; in assay [6], -4.55%.
For the compound `O=c1[nH]cc(N=Cc2ccccc2O)c(=O)[nH]1.[Cl][Pt]`, the growth inhibition was 24.9% in assay [1]; 9.05% in assay [2]; 39% in assay [3]; 3.35% in assay [4]; 3.2% in assay [5]; 0.4% in assay [6].
As for `Cc1nc(Nc2ccc([N+](=O)[O-])cc2)sc1C(=O)/C=C/c1ccc(N(C)C)cc1`, the growth inhibition was 5.1% in assay [1]; -6.85% in assay [2]; 5.6% in assay [3]; 16.2% in assay [4]; 18.6% in assay [5]; -1.1% in assay [6].
As to `CC[N+](C)(CC)Cc1ccc([NH-])c([NH-])c1.[Cl][Pt+2][Cl]`, the growth inhibition in assay [1] is 35.1%; in assay [2], 27.4%; in assay [3], 36%; in assay [4], 37.2%; in assay [5], -13.7%; in assay [6], 28.4%.
Consider `Oc1ccc2ccccc2c1/C=N\Sc1ccc(Br)cc1`, for which the growth inhibition in assay [1] was 35.1%; in assay [2], 37.5%; in assay [3], 64.2%; in assay [4], 28.5%; in assay [5], 32.2%; in assay [6], 49.5%.
For the compound `CCCCCC(=O)OCCN(C)C`, the growth inhibition in assay [1] was -7.15%; in assay [2] it was -24.2%; in assay [3], -4.45%; in assay [4], 21.1%; in assay [5], -13.5%; in assay [6], 24.9%.
On to `CC(C)=NOC(=O)Nc1ccccc1`, for which the growth inhibition in assay [1] was 44.4%; in assay [2], -19.8%; in assay [3], 14.9%; in assay [4] it was -15.4%; in assay [5] it was 1.7%; in assay [6] it was 33.9%.

For the origin of these results see PubChem BioAssay (NCI).
